In PubChem BioAssay (NCI):
Compounds without any hit were thinned out: in the full panel of roughly 83,000, 20% have a hit.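 The test compound was applied at a single concentration to cells in 96-well plates for 48 hours, and percent growth was recorded.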

Experiments:
Test in all cases: NCI-60 one-dose screen, 48 h (100 = growth as untreated, 0 = no growth, -100 = all killed)
Settings in all cases: 10 µM unless noted; active means growth percent below 10; inactive means the rest
HCT-15 colon = system: HCT-15 colon
HT29 colon = system: HT29 colon
SNB-75 CNS = system: SNB-75 CNS
SNB-19 CNS = system: SNB-19 CNS
U251 CNS = system: U251 CNS
PC-3 prostate = system: PC-3 prostate
SK-MEL-5 melanoma = system: SK-MEL-5 melanoma
UACC-62 melanoma = system: UACC-62 melanoma
LOX IMVI melanoma = system: LOX IMVI melanoma
SK-MEL-28 melanoma = system: SK-MEL-28 melanoma
SK-MEL-2 melanoma = system: SK-MEL-2 melanoma
SN12C renal = system: SN12C renal
UO-31 renal = system: UO-31 renal
TK-10 renal = system: TK-10 renal
ACHN renal = system: ACHN renal
CAKI-1 renal = system: CAKI-1 renal
A498 renal = system: A498 renal
CCRF-CEM leukemia = system: CCRF-CEM leukemia
MOLT-4 leukemia = system: MOLT-4 leukemia
EKVX NSCLC = system: EKVX NSCLC

Measured: growth

COc1cc(-c2cc(/C=C3\CCCCC3=O)[nH]n2)cc(OC)c1OC
inactive: HCT-15 colon 94.1% | HT29 colon 100% | SNB-75 CNS 85.8% | SNB-19 CNS 97.5% | U251 CNS 92.2% | PC-3 prostate 89.2% | SK-MEL-5 melanoma 92.8% | UACC-62 melanoma 106% | LOX IMVI melanoma 93.8% | SK-MEL-28 melanoma 114% | SK-MEL-2 melanoma 94.7% | SN12C renal 93.8% | UO-31 renal 80.8% | TK-10 renal 112% | ACHN renal 98.7% | CAKI-1 renal 91.2% | A498 renal 95.2% | CCRF-CEM leukemia 69.5% | MOLT-4 leukemia 82%

COc1ccc(/C=N/NC(=O)Cn2c(Cc3cccc4ccccc34)nc3ccccc32)cc1
inactive: HCT-15 colon 95.7% | HT29 colon 108% | SNB-75 CNS 102% | SNB-19 CNS 92.2% | U251 CNS 99.7% | PC-3 prostate 83.2% | SK-MEL-5 melanoma 96.1% | UACC-62 melanoma 87.7% | LOX IMVI melanoma 88.3% | SK-MEL-28 melanoma 109% | SK-MEL-2 melanoma 99.5% | SN12C renal 93.1% | UO-31 renal 72.1% | TK-10 renal 105% | ACHN renal 107% | CAKI-1 renal 83.8% | A498 renal 85.5% | CCRF-CEM leukemia 91% | MOLT-4 leukemia 69.5%

Cc1ccnc2nc(C(=O)OCC(=O)Nc3ccc(-c4ccccc4)cc3)nn12
inactive: HCT-15 colon 105% | HT29 colon 108% | SNB-75 CNS 95% | SNB-19 CNS 103% | U251 CNS 101% | PC-3 prostate 102% | SK-MEL-5 melanoma 105% | UACC-62 melanoma 116% | LOX IMVI melanoma 99% | SK-MEL-28 melanoma 110% | SK-MEL-2 melanoma 77.3% | EKVX NSCLC 104% | SN12C renal 102% | UO-31 renal 62.8% | TK-10 renal 118% | CAKI-1 renal 91% | A498 renal 105% | CCRF-CEM leukemia 91.6% | MOLT-4 leukemia 65%

CCCCNC(=O)NS(=O)(=O)c1ccc(N2N=C(c3ccc(C)cc3C)CC2c2ccc(OC)cc2)cc1 (configuration not stated)
inactive: HCT-15 colon 47% | HT29 colon 88% | SNB-75 CNS 85.4% | SNB-19 CNS 81.2% | U251 CNS 44.9% | PC-3 prostate 50.1% | SK-MEL-5 melanoma 55.6% | UACC-62 melanoma 60% | LOX IMVI melanoma 56.2% | SK-MEL-28 melanoma 44.8% | SK-MEL-2 melanoma 81.3% | SN12C renal 75% | UO-31 renal 59.7% | TK-10 renal 88.7% | ACHN renal 64% | CAKI-1 renal 70.8% | A498 renal 52.9% | CCRF-CEM leukemia 54.3% | MOLT-4 leukemia 52.3%

CNC(C)=O
inactive: HCT-15 colon 105% | HT29 colon 94.8% | SNB-75 CNS 104% | SNB-19 CNS 104% | U251 CNS 93.4% | PC-3 prostate 96.6% | SK-MEL-5 melanoma 102% | UACC-62 melanoma 105% | LOX IMVI melanoma 95% | SK-MEL-28 melanoma 101% | SK-MEL-2 melanoma 104% | SN12C renal 100% | UO-31 renal 93.3% | TK-10 renal 91.1% | ACHN renal 118% | CAKI-1 renal 96.2% | A498 renal 104% | CCRF-CEM leukemia 103% | MOLT-4 leukemia 95%

Nc1nc(-c2ccccc2)cs1
inactive: HCT-15 colon 106% | HT29 colon 100% | SNB-75 CNS 84.3% | SNB-19 CNS 105% | U251 CNS 98.9% | PC-3 prostate 98.1% | SK-MEL-5 melanoma 102% | UACC-62 melanoma 107% | LOX IMVI melanoma 97.9% | SK-MEL-28 melanoma 109% | SK-MEL-2 melanoma 82.1% | SN12C renal 101% | UO-31 renal 75.7% | TK-10 renal 98.5% | ACHN renal 103% | CAKI-1 renal 94% | A498 renal 81.5% | CCRF-CEM leukemia 110% | MOLT-4 leukemia 105%

c1ccc2nc(-c3ccc4ccccc4n3)ccc2c1
inactive: HCT-15 colon 104% | HT29 colon 105% | SNB-75 CNS 85.6% | SNB-19 CNS 105% | U251 CNS 95.8% | PC-3 prostate 84.5% | SK-MEL-5 melanoma 88.9% | UACC-62 melanoma 97% | LOX IMVI melanoma 92.2% | SK-MEL-28 melanoma 106% | SK-MEL-2 melanoma 88% | SN12C renal 95.9% | UO-31 renal 78.4% | TK-10 renal 116% | ACHN renal 96.4% | CAKI-1 renal 83.2% | A498 renal 97.3% | CCRF-CEM leukemia 90% | MOLT-4 leukemia 88.3%

Cc1ccc2nc(-c3c(CCCO)noc3N)[nH]c(=O)c2c1
inactive: HCT-15 colon 105% | HT29 colon 113% | SNB-75 CNS 82.2% | SNB-19 CNS 113% | U251 CNS 99.6% | PC-3 prostate 96% | SK-MEL-5 melanoma 99.6% | UACC-62 melanoma 104% | LOX IMVI melanoma 100% | SK-MEL-28 melanoma 112% | SK-MEL-2 melanoma 105% | EKVX NSCLC 101% | SN12C renal 111% | UO-31 renal 47% | TK-10 renal 95.5% | CAKI-1 renal 97.1% | A498 renal 104% | CCRF-CEM leukemia 88.5% | MOLT-4 leukemia 83.7%
